# Experimental data as given in PubChem BioAssay AID651903 (Broad Institute, 2012).
# Screen size: about 22,000 compounds; about 1,100 (5%) were called active. The sample as a whole holds a higher share of actives than the screen did. Values without a mark were called inactive. No stated cut-off is given here; in the data, active means activity score above about 55%; inconclusive means no clear call, values can overlap the other calls; inactive means below that.
# Test: inhibitors of intracellular Trypanosoma cruzi, primary screen, cell-based, plate reader, single point, set 2 (AID 651903);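 further: parasites and compound incubated about four days before reading; 0% = median of neutral control wells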
# Settings: intracellular Trypanosoma cruzi in host cells, at 5.01 µM, stronger effect = higher value
row,Structure (SMILES),activity score (inhibition)
1,COc1ccc(NC(=O)N(C)C[C@@H]2Oc3ccc(NC(=O)CCC(F)(F)F)cc3C(=O)N([C@@H](C)CO)C[C@H]2C)cc1,-13.2%
2,C[C@@H]1CN([C@@H](C)CO)C(=O)c2cccc(NC(=O)Nc3ccc(C(F)(F)F)cc3)c2O[C@@H]1CN(C)S(=O)(=O)c1ccc(F)cc1,71.6% (active)
3,Cc1cc(C(=O)Nc2cccc3c2O[C@@H](CN(C)S(=O)(=O)c2ccc(F)cc2)[C@@H](C)CN([C@H](C)CO)C3=O)n(C)n1,32.3%
4,O=C(O)c1cccc(/C=N/NC(=O)c2cccc(C(=O)NO)c2)c1,-15.8%
5,C[C@@H]1CN([C@H](C)CO)C(=O)Cc2cc(NC(=O)c3ccncc3)ccc2O[C@@H]1CN(C)Cc1ccncc1,-11.9%
6,COc1cc(/C=N\NC(=O)CCCCCCC(=O)NO)c(Br)cc1O,22.6%
7,C[C@@H]1CN([C@H](C)CO)C(=O)Cc2cc(NC(=O)Nc3ccc(C(F)(F)F)cc3)ccc2O[C@@H]1CN(C)S(=O)(=O)c1ccccc1,70% (active)
8,COc1ccc(CN(C)C[C@@H]2Oc3c(NC(=O)C4CC4)cccc3C(=O)N([C@@H](C)CO)C[C@H]2C)cc1,-27.5%
9,C[C@@H]1CN([C@@H](C)CO)C(=O)c2cccc(NC(=O)c3ccc(-c4nccs4)cc3)c2O[C@@H]1CN(C)S(=O)(=O)c1ccccc1,24.8%
10,C[C@H](CO)N1C[C@H](C)[C@@H](CN(C)C)Oc2ccc(N(C)C)cc2C1=O,-14.7%
11,C[C@@H]1CN([C@H](C)CO)C(=O)Cc2cc(NS(=O)(=O)c3ccc(Cl)cc3)ccc2O[C@@H]1CN(C)S(=O)(=O)c1ccc(Cl)cc1,67.3% (active)
12,C[C@@H]1CN([C@H](C)CO)C(=O)Cc2cc(NC(=O)Cc3ccccc3)ccc2O[C@H]1CN(C)Cc1ccc(Oc2ccccc2)cc1,42.5%
13,CNC[C@H]1Oc2ccc(NS(=O)(=O)c3ccc(F)cc3)cc2C(=O)N([C@@H](C)CO)C[C@@H]1C,-7.11%
14,C[C@@H]1CN([C@@H](C)CO)C(=O)CCCn2cc(nn2)CO[C@@H]1CN(C)Cc1cccc(O)c1,-17.1%
15,C[C@H](CO)N1C[C@H](C)[C@H](CN(C)C(=O)Nc2ccc3c(c2)OCO3)Oc2ncc(C#Cc3cccc(F)c3)cc2C1=O,25.3%
16,Cc1ccc(S(=O)(=O)N(C)C[C@H]2Oc3ccc(NC(=O)Nc4cccc5ccccc45)cc3CC(=O)N([C@H](C)CO)C[C@H]2C)cc1,60.6% (active)
17,C[C@H]1CN([C@@H](C)CO)C(=O)c2cccc(NC(=O)Nc3ccc(C(F)(F)F)cc3)c2O[C@H]1CN(C)S(=O)(=O)c1ccccc1,11.5%
18,C[C@H](CO)N1C[C@H](C)[C@H](CN(C)CC2CCCCC2)Oc2ccc(NC(=O)CCCCCC(=O)Nc3ccccc3N)cc2C1=O,0.222%
19,C[C@@H]1CN([C@H](C)CO)C(=O)c2cccc(NC(=O)Nc3ccc(C(F)(F)F)cc3)c2O[C@H]1CN(C)S(=O)(=O)c1ccc(Cl)cc1,36.7%
20,C[C@H](CO)N1C[C@H](C)[C@@H](CN(C)Cc2ccccc2)Oc2c(NC(=O)CCCCCC(=O)Nc3ccccc3N)cccc2C1=O,75.8% (active)
21,COc1ccc(CN(C)C[C@H]2Oc3c(NC(=O)c4ccncc4)cccc3C(=O)N([C@H](C)CO)C[C@@H]2C)cc1,80.9% (active)
22,CC(C)NC(=O)Nc1cccc2c1O[C@@H](CN(C)S(=O)(=O)c1ccc(F)cc1)[C@@H](C)CN([C@H](C)CO)C2=O,-25.4%
23,CC(C)NC(=O)Nc1ccc2c(c1)CC(=O)N([C@H](C)CO)C[C@@H](C)[C@@H](CN(C)Cc1ccc(C(=O)Nc3ccccc3N)cc1)O2,52.3%
24,O=C(N/N=C/c1ccc(O)cc1Br)c1ccccc1O,-10.3%
25,C[C@H]1CN([C@@H](C)CO)C(=O)c2cccc(NC(=O)c3ccc(-c4nccs4)cc3)c2O[C@@H]1CN(C)C(=O)Nc1ccc(C(F)(F)F)cc1,-8.3%
26,COc1ccc(S(=O)(=O)N(C)C[C@H]2OCc3cnnn3CCCC(=O)N([C@H](C)CO)C[C@H]2C)cc1,0.901%
27,Cc1ccc(S(=O)(=O)Nc2ccc3c(c2)CC(=O)N([C@@H](C)CO)C[C@@H](C)[C@@H](CN(C)S(=O)(=O)c2ccccc2)O3)cc1,52%
28,O=C(NO)c1ccc(C(=O)N/N=C/c2ccc([N+](=O)[O-])c(O)c2)cc1,1.55%

row,Structure (SMILES),activity score (inhibition)
1,COc1ccc(S(=O)(=O)N(C)C[C@H]2Oc3ccc(NS(=O)(=O)c4ccc(C)cc4)cc3CC(=O)N([C@@H](C)CO)C[C@@H]2C)cc1,-20.8%
2,C[C@H](CO)N1C[C@H](C)[C@H](CN(C)C(=O)Nc2ccc(C(F)(F)F)cc2)Oc2c(NC(=O)c3ccncc3)cccc2C1=O,72.4% (active)
3,Cc1ccc(S(=O)(=O)N(C)C[C@H]2OCCCC[C@@H](C)Oc3ccc(NS(C)(=O)=O)cc3C(=O)N([C@H](C)CO)C[C@@H]2C)cc1,4.35%
4,C[C@H](CO)N1C[C@H](C)[C@H](CN(C)Cc2ccc(C(F)(F)F)cc2)Oc2ccc(NS(=O)(=O)c3ccc(Cl)cc3)cc2C1=O,60.9% (active)
5,COc1ccc(S(=O)(=O)Nc2cccc3c2O[C@H](CN(C)S(=O)(=O)c2ccc(OC)cc2)[C@@H](C)CN([C@H](C)CO)C3=O)cc1,8.53%
6,COc1ccc(NC(=O)Nc2ccc3c(c2)CC(=O)N([C@@H](C)CO)C[C@H](C)[C@H](CN(C)C(=O)Nc2ccc4c(c2)OCO4)O3)cc1,-16.4%
7,Cc1ccc(S(=O)(=O)N(C)C[C@@H]2Oc3c(NC(=O)c4nc5ccccc5s4)cccc3C(=O)N([C@H](C)CO)C[C@@H]2C)cc1,81.1% (active)
8,C[C@@H]1CN([C@H](C)CO)C(=O)c2cccc(NC(=O)c3cnccn3)c2O[C@@H]1CN(C)Cc1ccncc1,-11.1%
9,Cc1ccc(S(=O)(=O)N(C)C[C@@H]2Oc3ccc(NS(=O)(=O)c4c(C)noc4C)cc3CC(=O)N([C@H](C)CO)C[C@H]2C)cc1,4.67%
10,C[C@H](CO)N1C[C@H](C)[C@@H](CN(C)S(=O)(=O)c2ccc(F)cc2)Oc2ccc(NC(=O)CCC(F)(F)F)cc2C1=O,4.98%
11,C[C@H]1CN([C@@H](C)CO)C(=O)c2cccc(NC(=O)Nc3ccc(C(F)(F)F)cc3)c2O[C@@H]1CN(C)Cc1ccccc1,8.46%
12,CC(C)NC(=O)Nc1ccc2c(c1)C(=O)N([C@H](C)CO)C[C@H](C)[C@H](CN(C)C(=O)Nc1ccc(C(F)(F)F)cc1)OCCCC[C@@H](C)O2,56.9% (active)
13,Cc1ccc(S(=O)(=O)N(C)C[C@@H]2Oc3ccc(NC(=O)Cc4ccccc4)cc3CC(=O)N([C@H](C)CO)C[C@H]2C)cc1,4.53%
14,C[C@H](CO)N1C[C@H](C)[C@H](CN(C)S(=O)(=O)c2ccccc2)Oc2c(NC(=O)CCCCCC(=O)Nc3ccccc3N)cccc2C1=O,58.6% (active)
15,COc1ccc(S(=O)(=O)N(C)C[C@H]2Oc3ccc(NS(=O)(=O)c4ccc(F)cc4)cc3C(=O)N([C@H](C)CO)C[C@H]2C)cc1,6.09%
16,C[C@@H]1CN([C@@H](C)CO)C(=O)c2cccc(NC(=O)Nc3ccc4c(c3)OCO4)c2O[C@@H]1CN(C)C(=O)Nc1ccc(F)cc1,-15.6%
17,C[C@H]1CN([C@@H](C)CO)C(=O)c2cc(NC(=O)Nc3ccc4c(c3)OCO4)ccc2O[C@@H]1CN(C)CC1CCCCC1,8.83%
18,C[C@@H]1CN([C@@H](C)CO)C(=O)CCCn2cc(nn2)CO[C@@H]1CN(C)C(=O)c1ccncc1,-21.4%
19,C[C@H](CO)N1C[C@H](C)[C@H](CN(C)C(=O)Nc2ccc(C(F)(F)F)cc2)Oc2ccc(NC(=O)C3CC3)cc2C1=O,-9.99%
20,C[C@@H]1CN([C@@H](C)CO)C(=O)c2cccc(NC(=O)C3CCOCC3)c2O[C@H]1CN(C)C(=O)NC1CCCCC1,2.53%
21,C[C@@H]1CN([C@H](C)CO)C(=O)c2cccc(NC(=O)c3nc4ccccc4s3)c2O[C@@H]1CN(C)Cc1ccc(Oc2ccccc2)cc1,24.2%
22,C[C@H]1CN([C@@H](C)CO)C(=O)c2cccc(NC(=O)CCCCCC(=O)Nc3ccccc3N)c2O[C@@H]1CN(C)S(=O)(=O)c1cn(C)cn1,-40.6%
23,Cc1ccc(S(=O)(=O)Nc2ccc3c(c2)C(=O)N([C@@H](C)CO)C[C@@H](C)[C@H](CN(C)Cc2ccc(C(F)(F)F)cc2)O3)cc1,52.7%
24,C[C@H](CO)N1C[C@H](C)[C@H](CN(C)Cc2ccc3c(c2)OCO3)Oc2c(NS(=O)(=O)c3ccccc3)cccc2C1=O,4.5%
25,COc1ccc(S(=O)(=O)N(C)C[C@@H]2Oc3ccc(NS(=O)(=O)c4cn(C)cn4)cc3C(=O)N([C@@H](C)CO)C[C@@H]2C)cc1,-13%
26,C[C@H](CO)N1C[C@H](C)[C@H](CN(C)C(=O)Nc2ccc(F)cc2)Oc2ccc(NC(=O)Cc3cn(C)c4ccccc34)cc2CC1=O,-2.27%
27,CC(C)NC(=O)Nc1cccc2c1O[C@H](CN(C)Cc1ccc3c(c1)OCO3)[C@H](C)CN([C@H](C)CO)C2=O,-10.8%
